Source: PubChem BioAssay AID488969 (Vanderbilt High Throughput Screening Facility, 2010)
In all, about 110,000 compounds were measured (“z-score”: median about -0.1, highest 2% from about 2 on). Only a selection was taken, and the highest values are over-represented in it overall. Activity calls are given as the source filed them.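 How the source made its calls: active means z-score in the third read window above 3 or below -3; inactive means the rest.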

Molecular target: Metabotropic glutamate receptor 8 (Rattus norvegicus) (UniProt P70579)
Sequence (P70579 whole entry, looked up): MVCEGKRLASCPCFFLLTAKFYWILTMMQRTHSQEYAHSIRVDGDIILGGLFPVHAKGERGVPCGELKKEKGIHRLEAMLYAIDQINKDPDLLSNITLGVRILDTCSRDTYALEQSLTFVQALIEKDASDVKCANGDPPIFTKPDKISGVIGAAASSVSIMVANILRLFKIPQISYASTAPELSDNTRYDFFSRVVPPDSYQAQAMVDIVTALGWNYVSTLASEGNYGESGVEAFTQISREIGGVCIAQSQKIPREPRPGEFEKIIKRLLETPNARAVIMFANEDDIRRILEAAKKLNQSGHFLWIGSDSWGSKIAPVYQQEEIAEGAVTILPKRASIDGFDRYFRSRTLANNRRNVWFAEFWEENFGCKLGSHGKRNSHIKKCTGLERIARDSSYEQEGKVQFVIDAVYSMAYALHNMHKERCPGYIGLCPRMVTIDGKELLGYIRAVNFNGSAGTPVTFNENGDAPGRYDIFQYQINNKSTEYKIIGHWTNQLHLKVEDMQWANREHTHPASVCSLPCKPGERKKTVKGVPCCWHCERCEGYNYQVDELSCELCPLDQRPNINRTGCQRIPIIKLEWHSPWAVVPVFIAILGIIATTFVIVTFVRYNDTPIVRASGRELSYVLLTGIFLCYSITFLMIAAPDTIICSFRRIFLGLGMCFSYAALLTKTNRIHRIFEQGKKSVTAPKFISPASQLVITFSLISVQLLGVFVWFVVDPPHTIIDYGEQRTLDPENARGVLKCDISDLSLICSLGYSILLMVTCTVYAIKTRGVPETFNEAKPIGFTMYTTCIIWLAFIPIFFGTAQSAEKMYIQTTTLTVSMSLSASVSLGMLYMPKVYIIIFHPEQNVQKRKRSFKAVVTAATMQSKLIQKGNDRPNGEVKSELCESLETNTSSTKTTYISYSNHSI
Experiment: mGluR8 Gi/Go-coupled signaling modulation – cell-based, rat, thallium flux, HTS, primary screen (AID 488969)
Conditions: HEK293 rat mGluR8, GIRK (G protein-gated inwardly rectifying potassium channel) thallium flux, FluoZin2; at 10 µM; stronger effect = higher value; submaximal glutamate (EC20) added with thallium

SMILES | z-score
COc1ccc(OC)c(CCNC(=O)CN2C(=O)CC(C)(C)S(=O)(=O)c3ccccc32)c1 | 0.0628
C=CCNC(=O)C1CC(=O)N(c2ccc(OCC(=O)Nc3ccccc3)cc2)C1 (stereo unspecified) | 4.85 (active)
O=C(Cc1ccccc1)Nc1nc2ccccc2s1 | 0.548
Cc1[nH]n2c(=O)cc(C(C)(C)C)nc2c1-c1ccccc1 | 4.43 (active)
CC1CCN(S(=O)(=O)c2ccc3c(c2)oc(=O)n3CC(=O)N2c3ccccc3CC2C)CC1 (stereo unspecified) | 0.0729
C=CCNC(=S)Nc1nc2c(cc1C(=O)OCC)CCCC2 | 7.76 (active)
COc1ccc(NC(=O)CSc2nc3ncccc3[nH]2)cc1OC | -0.426
COc1ccc(OCc2nc(N)nc(Nc3ccccc3)n2)cc1 | 5.72 (active)
O=c1c2cc(Br)ccc2[nH]c(=S)n1Cc1cccnc1 | 1.87
O=C1/C(=C\Nc2ccc(Cl)cc2)CCN1c1ncccn1 | 0.111
CCOC(=O)/C(C#N)=C/C1=C(N2CCCC2)CC(C)(CC)OC1 (stereo unspecified) | -0.501
COc1ccc(-n2c(SCC(=O)Nc3ccc(C(=O)O)cc3)nnc2-c2cccs2)cc1 | 0.0972
Cc1cccc(NC(=O)C2Cc3ccccc3CN2C(=O)OCc2ccccc2)c1C (stereo unspecified) | -0.188
COc1ccc(C2SCC(=O)N2CC23CC4CC(CC(C4)C2)C3)cc1 (stereo unspecified) | -0.23
COc1ccccc1NC(=S)NCc1ccc2c(c1)OCO2 | -0.0224
CCCNC(=O)Cn1cnc2sc(C(=O)N3CCN(c4ccc(F)cc4)CC3)c(C)c2c1=O | -0.159

SMILES | z-score
Cc1nn2c(NCCCN3CCOCC3)c3c(nc2c1-c1ccccc1)CCC3 | -0.0116
N#Cc1nc(-c2ccccc2)oc1NCC1CCCO1 (stereo unspecified) | -0.084
Cc1cc(/C([O-])=C(/C(=S)Nc2ccc(F)cc2)[n+]2ccccc2)c(C)n1-c1ccc(F)cc1 | -0.454
CC(C)(C)Nc1nc(Cl)nc(NC(C)(C)C)n1 | -0.0263
Cc1oc(-c2ccccc2)nc1CC(=O)O | -0.979
Cc1nn(C(C)C(=O)O)c(=O)c2c1sc1ccccc12 (stereo unspecified) | -0.395
CC(NC(=O)C1CCCCC1)C(=O)NC1=NCCS1 (stereo unspecified) | 0.00509
C=CCNC(=O)c1ccc(-c2nc(-c3ccccc3)cs2)cc1 | 0.133
Cc1nn(Cc2ccc(Cl)cc2)c(C)c1NC(=O)C1CC=CCC1C(=O)O (stereo unspecified) | -0.0201
CN1CCOCCOCCN(C)C(=O)N2CCOCCOCCN(CCOCC2)C1=O | 1.25
CC1CCN(S(=O)(=O)c2cc(C(=O)N3CCN(c4ncccn4)CC3)ccc2Br)CC1 | -0.827
O=C(CC12CC3CC(CC(C3)C1)C2)NC(=S)N1CCCCC1 | 2.58
O=C(CSc1nnc2n1CCCN2C(=S)Nc1ccc(Cl)cc1)c1ccccc1 | -0.14
Cc1cc(C(=O)NCc2cc(C)n(C)n2)sc1-c1ccccc1 | -0.62
c1ccc2c(N3CCCCC3)nc(N3CCCC3)nc2c1 | 0.2
